# Results reported in ChEMBL document CHEMBL4513216, “Probing the Open Global Health Chemical Diversity Library for Multistage-Active Starting Points for Next-Generation Antimalarials” (ACS Infect Dis, 2020).
# Screen size: about 65,000 compounds; about 2,100 (3.2%) showed an effect of 50% or more. The median lay at about -52%. What follows is part of a selection rich in strong results, with near analogues and random picks from the rest.
# System: Plasmodium falciparum
# Test: Screen against P. falciparum Asexual Blood Stage (ABS), at 5uM
# Format: functional, Dd2
# Conditions: tested at 5 uM
row,Structure (SMILES),INHIBITION [%]
1,CN(Cc1ccccc1)c1ncccc1CNC1CCCC1,65.6
2,Cc1nc(CN2CCCC(CCc3ccccc3C)C2)c[nH]1 (stereo not given),14.6
3,c1csc(CN2CCOCC3(CCN(C4CCOCC4)C3)C2)c1 (stereo not given),50.4
4,COc1ccc(C(=O)NCc2ccco2)nn1,-126
5,CC(C)CNC(=O)C1(Cc2ccccc2-c2ccccc2)CCNC1 (stereo not given),52
6,CCNC(=O)N(C)C1CCN(Cc2ncc(C)c(OC)c2C)CC1,69
7,Cn1cc(CCNCc2cc(Cl)c3c(c2)OCCO3)cn1,-26.6
8,Cc1nc(C2(O)CCCNCC2)sc1CCOc1ccc(F)cc1 (stereo not given),34.5
9,CC(Cn1cccn1)NCc1cnc(N2CCCC2)nc1 (stereo not given),-141
10,Cc1nc(C)n(CC2CCCN2CC(=O)Nc2c(C)n[nH]c2C)n1 (stereo not given),35
11,CCN(Cc1nc(COC)no1)Cc1cc2ccc(F)cc2[nH]c1=O,62.2
12,CC(C)c1nc(CN(C)C(=O)c2cn3ccsc3n2)cs1,-43.1
13,NC(=O)Cn1cc(NC(=O)N2CCN(c3ccc(F)cc3)CC2)cn1,-40.9
14,COc1ccccc1N1CCC(CNCc2cccc(C#N)c2)C1 (stereo not given),3.2
15,CCC(=O)N1CC[C@H]2[C@H](C[C@@H](Cn3cccn3)N2c2nccs2)C1,-13.4
16,CCCN1CCC(c2nc3ccc(NCc4cccnc4)cn3n2)CC1,-28.7
17,COCCN(CCOC)C(=O)c1cnn(C)c1C,-57.9
18,CC(=O)c1cc(CN2CCCCC2c2nc3cc(F)ccc3[nH]2)cs1 (stereo not given),12.3
19,Cc1nc(CN2CCC(c3nc4cc(Cl)ccc4o3)CC2)oc1C,-53.1
20,CC(O)CN1CCN(C(=O)c2cc3ccccc3n2C)CC1 (stereo not given),-75.1
21,Cc1cc(CN2CCCC2)cc(Oc2ccc3c(c2)CC(CN)O3)c1 (stereo not given),28.4
22,COCCN1CCC2(CC1)CC(NC(=O)COC)c1ccccc1O2 (stereo not given),-38.3
23,COc1ccc(C2=Nn3c(CCCN)nnc3-c3ccccc3C2)cc1,-100
24,CS(=O)(=O)N1CCC2(CC1)CN(CC1CCOC1)c1ccccc12 (stereo not given),-50.1
25,Cc1nc(NC2(CN3CCCCC3)CCCCC2)c2cnn(C)c2n1,56
26,C[C@@H]1CN(C(=O)c2nc3ccc(Cl)cn3c2-c2ncc[nH]2)C[C@H](C)O1,49.4
27,CC(NC1CCN(CCS(C)(=O)=O)CC1)c1ccc(Cl)cc1 (stereo not given),58.2
28,CN(C)CC(=O)N1C[C@@H]2CC[C@H](Oc3ccccc3Cl)[C@@H]2C1,63.7

row,Structure (SMILES),INHIBITION [%]
1,COc1cc(Oc2cnc3ccccc3n2)ccc1CN1CCCC1,59
2,CC(=O)N1CCCCC1c1nc(N)ncc1-c1ccccc1 (stereo not given),-145
3,COCCN(Cc1cnn(C)c1)C(=O)C1CCCN(C2CCOCC2)C1 (stereo not given),-15.9
4,Cc1nc[nH]c1CN1CCCN(c2nc3ccccc3s2)CC1,54.8
5,CC(C)COCCNC1CCN(c2ccccn2)CC1,61.2
6,O=c1cc(CN2CCCCC2c2cccc(F)c2)[nH]c2ncnn12 (stereo not given),-27.8
7,CS(=O)(=O)CCN1CCN(c2ccc(Cl)cn2)CC1,0.0372
8,COc1ccc(C2CCCCCN2S(C)(=O)=O)cc1 (stereo not given),-92.8
9,Cc1nc(COc2ccc(OC3CCCCNC3=O)cc2)oc1C (stereo not given),-151
10,Cc1ccnn1CC(=O)N(C)Cc1cnn(-c2ccccc2)c1,-96.8
11,Cc1ccc(-c2nn(C)c(C(=O)O)c2Br)cc1,-38.6
12,NC(=O)CN1CCC(OCc2ccc(Cl)c(Cl)c2)CC1,32.6
13,COc1ccccc1-n1nc(CC(C)C)nc1Cc1nnc(N)s1,-59.7
14,Cc1cc2c(=O)n3c(nc2s1)CCN(Cc1[nH]cnc1C)CC3,-96.3
15,CCOCC1CN(C(=O)C2CCOCC2)Cc2cnn(C)c21 (stereo not given),-57.8
16,CC(C#N)CSc1ccccc1NCC(=O)Nc1ccccc1 (stereo not given),-67.8
17,Cc1cc(CN2CCCC2Cn2cccn2)no1 (stereo not given),-13.9
18,Cc1cc(Oc2ccccc2)nc(C2CCCCN2)n1 (stereo not given),-17.4
19,COCCN1C(=O)CO[C@H]2CN(Cc3ccccc3Cl)C[C@@H]21,-123
20,COc1ccccc1C(O)CNCc1c(C(C)C)nn(C)c1N(C)C (stereo not given),6.24
21,c1cn(Cc2ccc(N3CCCN(C4CCCC4)CC3)nc2)cn1,-80
22,Cc1cnn(CCNCc2ccccc2OCc2ccncc2)c1,40.5
23,COc1cc(C(=O)N2CCCC(n3ccnc3)C2)cc2c1OCCO2 (stereo not given),-16.1
24,Cc1cccc(C(C(=O)NC(C)(C)CN2CCCC2)N(C)C)c1 (stereo not given),38.5
25,CC(C)N1CCC(C(=O)N2CCCN(c3ccccc3)CC2)CC1,-38.1
26,Cn1ccnc1CN1CCC2(CC1)COCCN(c1ncccn1)C2,-9.16
27,Cc1cn2c(n1)CCC(NC(=O)CCCOCc1ccccc1)C2 (stereo not given),-45.8
